Screening results deposited in PubChem BioAssay by Johns Hopkins Ion Channel Center.
KCNQ2 enhance – enhances the rat KCNQ2 potassium channel; O88943; CHO-K1 KCNQ2, FluxOR thallium flux fluorescence; active compounds read high; B-score at 10 µM; hit rate 0.54% among 310,000;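 active = fluorescence ratio B-score at least 3 SD of library B-scores, with initial fluorescence B-score within 3 of them, cut at about 5.3 in these data; same plate scores as AID 2156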;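 note: B-score of peak minus minimum over baseline fluorescence ratio after K+ and Tl+ stimulus; positive B-score means potentiation of KCNQ2 with more thallium influx and brighter signal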
Target sequence (O88943 whole entry, looked up): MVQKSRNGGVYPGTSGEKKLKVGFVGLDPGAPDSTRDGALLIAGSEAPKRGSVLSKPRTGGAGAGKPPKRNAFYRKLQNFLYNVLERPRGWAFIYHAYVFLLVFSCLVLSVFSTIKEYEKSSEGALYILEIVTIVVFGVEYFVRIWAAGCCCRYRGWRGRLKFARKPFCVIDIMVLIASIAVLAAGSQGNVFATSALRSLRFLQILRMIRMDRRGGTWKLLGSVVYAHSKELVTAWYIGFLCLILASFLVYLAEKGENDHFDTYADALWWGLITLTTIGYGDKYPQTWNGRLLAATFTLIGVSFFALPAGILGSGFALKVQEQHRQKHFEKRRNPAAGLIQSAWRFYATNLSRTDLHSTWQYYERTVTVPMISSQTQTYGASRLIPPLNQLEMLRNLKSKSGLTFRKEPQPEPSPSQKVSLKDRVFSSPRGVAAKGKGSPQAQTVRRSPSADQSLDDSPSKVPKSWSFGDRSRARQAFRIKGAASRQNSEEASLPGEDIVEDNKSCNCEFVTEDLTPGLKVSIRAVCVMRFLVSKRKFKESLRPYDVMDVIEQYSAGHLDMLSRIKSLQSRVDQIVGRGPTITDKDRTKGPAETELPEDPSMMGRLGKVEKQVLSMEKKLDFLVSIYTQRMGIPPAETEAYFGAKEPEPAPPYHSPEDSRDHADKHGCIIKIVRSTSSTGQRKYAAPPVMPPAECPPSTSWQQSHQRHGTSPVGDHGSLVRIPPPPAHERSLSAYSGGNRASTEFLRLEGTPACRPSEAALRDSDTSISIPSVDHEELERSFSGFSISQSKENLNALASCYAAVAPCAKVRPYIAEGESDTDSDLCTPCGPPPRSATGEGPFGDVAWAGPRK
KCNQ2 block – blocks the rat KCNQ2 potassium channel. O88943. CHO-K1 KCNQ2, FluxOR thallium flux, 20 min; active compounds read low. B-score at 10 µM. hit rate 1.1% among 310,000;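 active = fluorescence ratio B-score at most minus 3 library SDs, with starting brightness B-score within 2 library SDs, cut at about -5.5 in these data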
Kir21 confirm – confirmation of mouse Kir2.1 potassium channel inhibitors. shares compounds with KCNQ2 enhance. Kir2.1-expressing cells, FluxOR thallium flux fluorescence; active compounds read low. Tl flux remaining, % of negative control (active compounds read low), % at 10 µM. hit rate 41% among 2,300. AID 2032;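 active = Primary-screen hit whose thallium flux fell at least 3 control SD below untreated wells in both duplicates, with normal baseline fluorescence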;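 note: 0% = blank wells without stimulus and 100% = stimulated no-compound controls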
HEK293 Tl flux – alters thallium flux in parental HEK293 cells, Kir2.1 counter-screen; AID 2105; shares compounds with KCNQ2 enhance; hit rate 19% among 2,300; FluxOR signal as % of negative control (100 = no effect), % at 10 µM; FluxOR thallium flux fluorescence; 0% = unstimulated blank wells;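 active = dye signal at least 3 control SD above or below untreated wells in both duplicates, raw fluorescence within 3, either direction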;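 note: percent is based on the flux ratio of peak minus minimum fluorescence over baseline F0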
CHO-K1 Tl ctr – counter-screen for KCNQ2 potentiators: effect in parental CHO-K1 cells; shares compounds with KCNQ2 enhance; hit rate 43% among 1,200; FluxOR thallium flux fluorescence; zero = vehicle mean+3SD, 100% = vehicle-minus-blank window; AID 2282; activity increase over 3SD of controls, % at 10 µM;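 active = signal rise of at least 3 SD above the untreated control mean, in both duplicate wells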;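 note: counter screen of KCNQ2 potentiator hits so any rise reflects channel-independent effects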
KCNQ1 sel pot – tests whether KCNQ2 potentiators also act on human KCNQ1; shares compounds with KCNQ2 enhance; CHO KCNQ1 stable, FluxOR thallium flux fluorescence; beyond 3SD, as % of vehicle-control signal; activation over 3SD threshold, % at 10 µM; hit rate 28% among 1,200; AID 2283;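 active = fluorescence ratio rise of at least 3 SD of vehicle wells above their mean, in both replicate wells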;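 note: 0% = vehicle mean plus 3 SD and 100% = vehicle minus unstimulated blank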
KCNQ2 pot confirm – confirmation of rat KCNQ2 potassium channel potentiators. hit rate 68% among 1,200. potentiation, less the hit threshold, % at 10 µM. shares compounds with KCNQ2 enhance. CHO-KCNQ2 cells, FluxOR thallium flux fluorescence. AID 2287;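 active = fluorescence ratio rising 3 SD or more over the vehicle control mean in both replicates, plus primary screen hit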;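 note: peak minus minimum thallium fluorescence divided by baseline after K/Tl stimulus; 0% = vehicle mean plus 3 SD and 100% = vehicle minus unstimulated blank difference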
Kir2-1 sel – selectivity of KCNQ2 potentiators: effect on mouse Kir2.1; hit rate 2% among 1,200; AID 2345; HEK293 Kir2.1, FluxOR thallium flux fluorescence; activity over 3SD threshold, % at 10 µM; shares compounds with KCNQ2 enhance;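 active = fluorescence ratio rise of at least 3 SD above the vehicle-control mean, seen in both replicates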;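 note: 0% = vehicle mean plus 3 SD and 100% = vehicle minus no-stimulus blank window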
KCNQ2 W236L pot – potentiates the retigabine-insensitive rat KCNQ2 W236L mutant channel; shares compounds with KCNQ2 enhance; CHO KCNQ2-W236L, automated patch clamp current; current increase over 3SD of negative controls (%), active compounds read high, % at 25 µM; hit rate 10% among 940; AID 2558;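 active = current increase at least 3 SD of the untreated controls above them in both duplicate recordings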
Active calls of the source: *; i = inactive; x = no result shown. In the library only some 1.6% were active in any assay of this set; here they are far more common.

SMILES | KCNQ2 enhance | KCNQ2 block | Kir21 confirm | HEK293 Tl flux | others
CCOc1c(Cl)cc(CNC(C)C(O)c2ccccc2)cc1OC (stereo unspecified) | x | i | x | x
Cc1nc2ccccc2c(=O)n1/N=C/c1cc(Br)cc(Br)c1O | 8.1* | i | i | i | CHO-K1 Tl ctr=11*;KCNQ1 sel pot=-15;KCNQ2 pot confirm=-26;Kir2-1 sel=-33
CN(C)CCN(CC1CCCN(Cc2ccccc2F)C1)C(=O)Cc1c(F)cccc1F (stereo unspecified) | 1.4 | i | x | x
c1ccc(CNCCc2c[nH]c3ccccc23)cc1 | x | i | x | x
CN(C)c1ccc(/C=C/C=C/c2sc3ccccc3[n+]2C)cc1 | 0.07 | i | x | x
COc1ccc2c(c1)/C(=C/c1cnc[nH]1)C(=O)N2 | 6.8* | i | i | i | CHO-K1 Tl ctr=-6;KCNQ1 sel pot=-17;KCNQ2 pot confirm=10*;Kir2-1 sel=-46;KCNQ2 W236L pot=i
Oc1ccc(C2NCc3ccccc3-n3cccc32)cc1Cl (stereo unspecified) | 0.53 | i | 59%* | i
Cc1ccc(-c2cc(-c3ccccc3)cc(-c3ccccc3)[n+]2-c2ccccc2)cc1 | x | i | 18%* | 59%*
Cc1ccccc1-[n+]1c(-c2ccccc2)cc(-c2ccccc2)cc1-c1ccccc1 | -8.3 | -8.3* | 16%* | 57%*
COc1ccc(CN2CCN(Cc3ccccc3F)CC2)cc1 | 0.01 | i | x | x
CCc1ccc(CN2CCN(Cc3ccc(SC)cc3)CC2)cc1 | x | i | 27%* | i
CN(C)c1ccc(-[n+]2c(-c3ccccc3)cc(-c3ccccc3)cc2-c2ccccc2)cc1 | -9.1 | -9.1* | i | i
O=C(Nc1ccc(F)cc1)c1c(O)c2c(n(Cc3ccccc3)c1=O)CCCC2 | x | i | x | x
Cc1cc(OCC(=O)NCc2ccc(S(N)(=O)=O)cc2)c2c3c(c(=O)oc2c1)CCC3 | 1.4 | i | x | x
CCOC(=O)c1cncn1[C@H](C)c1ccccc1 | x | i | x | x
O=C(COc1ccc2ccc(=O)oc2c1)N1CCC(C(=O)O)(c2ccccc2)CC1 | x | i | x | x
C=CCN1CCC2(C)c3cc(O)ccc3CC1C2C (stereo unspecified) | 0.09 | i | x | x
COc1ccc(Cc2nccc3cc(OC)c(OC)cc23)cc1OC | x | i | 43%* | i
O=C1C(=O)c2ccccc2-c2ccccc21 | 6.2* | i | i | i | CHO-K1 Tl ctr=-5;KCNQ1 sel pot=-15;KCNQ2 pot confirm=-2;Kir2-1 sel=-29;KCNQ2 W236L pot=3.4%*
CCOc1ccc(Cl)cc1CNCCc1ccccc1F | x | i | 38%* | i
CC[N+](C)(CC)CCCOC(=O)C(O)(c1ccccc1)C1CCCCC1 (stereo unspecified) | 0.59 | i | x | x
O=P(O)(O)/C=C(\Cl)c1ccccc1 | x | i | x | x
CSc1ncc(CN2CCCC(C(=O)c3cccc(Cl)c3)C2)cn1 (stereo unspecified) | 1 | i | x | x
CNCC(O)c1cc(OCc2ccccc2)c(OCc2ccccc2)cc1F (stereo unspecified) | x | i | 40%* | 72%*
Cc1cc(-c2ccccc2)cc(C)[n+]1Cc1ccccc1 | 1.8 | i | x | x
SMILES | KCNQ2 enhance | KCNQ2 block | Kir21 confirm | HEK293 Tl flux | others
CCCN(CCC)C1Cc2cc(OC)c(OC)cc2C1 | 0.2 | i | x | x
Clc1ccc(CSC(Cn2ccnc2)c2ccc(Cl)cc2Cl)cc1 (stereo unspecified) | x | i | x | x
COc1ccc(C(O)P(=O)(OC(C)C)OC(C)C)cc1 (stereo unspecified) | 0.08 | i | x | x
NC(N)=N/N=C/c1ccc(N(c2ccccc2)c2ccccc2)cc1 | 2.4 | i | i | i
C=C(CO)CC1CC(O)[C@]2(C)OC3CC4OC5C[C@]6(C)O[C@]7(C)CCC8OC9C[C@]%10(C)OC%11C(C)=CC(=O)OC%11CC%10OC9C[C@@H](C)C8OC7CC6O[C@]5(C)C/C=C\C4OC3CC2O1 (stereo partly specified) | 0.1 | i | x | x
Cc1cccc(CN2CCN(c3ccc(Cl)cc3)CC2)c1 | x | i | x | x
COc1cc(/C=C/[N+](=O)[O-])ccc1OC(=O)c1cccnc1 | x | i | x | x
O=c1[nH]c(=O)n(Cc2ccccc2Cl)c(O)c1/C=C1/C=CC=N1 | 0.33 | i | x | x
Fc1ccc(CCNCc2ccc(Cl)c(Cl)c2)cc1 | x | i | 24%* | i
CCOC(=O)c1c(NC(=O)c2c(N)n(CCCOC)c3nc4ccccc4nc23)sc2c1CCCC2 | 1.3 | i | x | x
COc1ccc(/C=N\N=C(N)N)cc1 | 1.1 | i | x | x
CC(C)CNc1c2c(nc3ccccc13)CCC2 | 3.1 | i | x | x
CCN(CC)C(=O)c1ccc(NC(=O)CN2CCc3cc(OC)c(OC)cc3C2)cc1 | 1.3 | i | x | x
Cc1cc(O)c2c3c(c(=O)oc2c1)CCC(C)C3 (stereo unspecified) | x | i | x | x
Oc1ccc(C(=C(Cl)Cl)c2ccc(O)cc2)cc1 | 11* | i | 38%* | i | CHO-K1 Tl ctr=47*;KCNQ1 sel pot=-7;KCNQ2 pot confirm=0.8*;Kir2-1 sel=-100;KCNQ2 W236L pot=i
CCc1ccc(CNCCc2c[nH]c3ccccc23)cc1 | x | i | 18%* | i
Brc1ccc(-[n+]2c(-c3ccccc3)cc(-c3ccccc3)cc2-c2ccccc2)cc1 | -8.4 | -8.4* | 34%* | i
Cc1ccc(C)c(NP(=O)(Oc2ccccc2)Oc2ccccc2)c1 | 0.73 | i | x | x
CCOc1ccccc1CN1C2CCC1CC(c1ccc(C)cc1)C2 (stereo unspecified) | x | i | x | x
COc1ccc(CCNCc2ccccc2F)cc1OC | 1.9 | i | x | x
CCOc1cc(C2NCc3ccccc3-n3cccc32)ccc1O (stereo unspecified) | x | i | x | x
O=c1[nH]c(=O)n(Cc2ccco2)c(O)c1C=NC1CCN(Cc2ccccc2)CC1 | x | i | x | x
Oc1cccc2nc3ccccc3nc12 | 12* | i | i | i | CHO-K1 Tl ctr=-14;KCNQ1 sel pot=-6;KCNQ2 pot confirm=7.1*;Kir2-1 sel=-35;KCNQ2 W236L pot=i
CC(NCc1ccc(Cl)cc1)C(O)c1ccccc1 (stereo unspecified) | x | i | 22%* | 73%*
O=P(O)(O)Cc1ccccc1OP(=O)(c1ccccc1)c1ccccc1 | x | i | x | x
C[n+]1c(-c2ccccc2)cc(-c2ccc(Cl)cc2)cc1-c1ccccc1 | 1 | i | x | x
CNC(=O)OCc1n(C)cc[n+]1C | x | i | x | x
Cc1cccc(CCNCc2cc3cccc(C)c3[nH]c2=O)c1 | 1.1 | i | 52%* | i
CC1CCN(c2cc(Br)c([N+](=O)[O-])cc2F)CC1 | 0.61 | i | x | x
CCCCn1c(O)c(C(C)=NCCc2ccccc2)c(=O)[nH]c1=O | 0.51 | i | x | x
